# Screening data: PubChem BioAssay, SRMLSC
# PMK inhibit: S. pneumoniae PMK inhibition; inhibition, % at 10 µM; 65,000 compounds, 0.49% hits; AID 539; purified PMK, PK/LDH-coupled NADH absorbance 340 nm;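 active = top-ranked compounds by inhibition in the single 10 µM screen, taking a fixed number of the strongest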;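 note: 0% = full reaction with DMSO carrier and 100% = background rate without enzyme reaction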
# A340 absorber: absorbance at 340 nm; compound absorbance at 340 nm, fold over control; 65,000 tested, under 10 active; fold change at 10 µM;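 active = at 10 µM dose, initial 340 nm absorbance at least 2 fold that of control wells; inactive = change under 2 fold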;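 note: initial absorbance extrapolated from kinetic A340 decline of NADH oxidation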
# NADH enzymes: inhibition of NAD/NADH coupling enzymes, library profiling | coupled PK/LDH NADH assays, four targets | IC50, µM (titrated, usually from 10 µM), without a hit: at the highest dose inhibition | 65,000 compounds, 0.02% hits | AID 774;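 active = single-dose screening hits from any of four coupled enzyme assays that gave an IC50 when retested across doses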;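 note: the DPM-DC format reads NADH fluorescence rather than 340 nm absorbance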
# Spn MK inh: blocks S. pneumoniae mevalonate kinase | purified MK, PK/LDH-coupled NADH absorbance 340 nm | inhibition, % at 10 µM | 65,000 compounds, 0.48% hits;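 active = ranked among the strongest by inhibition in the single 10 µM screen, a fixed top-ranked set picked for dose follow-up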
# DPM-DC inhibit: blocks S. pneumoniae diphosphomevalonate decarboxylase. purified DPM-DC, PK/LDH coupled NADH fluorescence. calls only at 10 µM. 65,000 compounds, 0.49% hits. AID 556;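 active = the 320 compounds with the highest percent inhibition in the single-dose primary screen, excluding strongly autofluorescent ones, cut at about 32% in these data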;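 note: kinetic rate of NADH fluorescence loss reporting ADP formed by the decarboxylase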
# Autofluor 339: intrinsic fluorescence of library compounds, ex339/em460 – biochemical, MLSMR library, data from DPM-DC assay, artefact control, profiling panel | compound autofluorescence, ex339/em460 nm, NADH buffer; stronger effect = higher value; 1 = no-compound wells, NADH background | fluorescence fold increase at 10 µM | 65,000 compounds, 5.5% hits | AID 709;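 active = at 10 µM, mean starting fluorescence two-fold or more over control wells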;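 note: signal is the first read of a kinetic run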
# Numbers without * were called inactive; i = inactive; / = not tested or not shown. A selection: hits, their analogues and other compounds. The true share with any hit is near 6.3%.
SMILES,PMK inhibit,A340 absorber,NADH enzymes,Spn MK inh,DPM-DC inhibit,Autofluor 339
N#Cc1nc(-c2ccccc2F)oc1N1CCCC1,9.0,1.07,6.0%,3.0,/,3.62*
COc1ccc(CN2CCN(c3cccc(C)c3C)CC2)cc1OC,12.0,1.06,21.0%,51.0*,i,1.06
CCCc1nnc(NC(=O)c2c(O)c3cccc4c3n(c2=O)CCC4)s1,12.0,1.03,10.0%,10.0,i,2.82*
CC1(C)CC(=O)C2=C(C1)N(CCN1CCOCC1)C1=C(C(=O)CC(C)(C)C1)C2c1cccc(F)c1,3.0,1,3.0%,2.0,/,4.76*
O=C(Cc1cn2ccsc2n1)OCc1ccccc1,13.0,0.98,7.0%,8.0,i,1.01
CCN1CCN(C(c2cc3cc4c(cc3[nH]c2=O)OCO4)c2nnnn2C(C)(C)CC)CC1 (configuration not stated),6.0,1.06,8.0%,10.0,/,4.01*
CCOC(=O)c1cn(CC)c2cc(N3CCSCC3)c(F)cc2c1=O,12.0,1.07,17.0%,9.0,i,2.86*
COCCn1cc(C(=O)N2CCN(C)CC2)c2c3ccccc3n(C)c2c1=O,11.0,1.06,6.0%,0.0,/,4.61*
COc1cccc2c3c(c(C)nc12)CC(C)O3 (configuration not stated),3.0,1,5.0%,6.0,/,3.67*
CC1CCN(C(=O)c2cc3ccccc3o2)CC1,6.0,1,3.0%,2.0,i,1.09
CCCN(CCC)CCCNC(=O)c1cc2cc3ccc(OC)cc3nc2o1,7.0,1.12,4.0%,1.0,/,5.1*
CCOC(=O)CCc1c(C)nc2cc(-c3ccccc3OC)[nH]n2c1=O,4.0,1.05,8.0%,2.0,i,1.49
CCOc1ccc(Nc2nc(Cc3nnc(SCC(N)=O)o3)cs2)cc1,28.0*,1,5.0%,2.0,i,1.03
CCC1(CC)Nc2ccccc2C(=O)N1c1ccc(NC(C)=O)cc1,17.0,1.02,11.0%,5.0,/,3.73*
Cc1ccccc1OCCNC(=O)CNC(=O)c1ccccc1O,9.0,1.04,7.0%,4.0,/,3.71*
CCN1C2=C(C(=O)CCC2)C(c2ccc(O)cc2)C2=C1CCCC2=O,3.0,1.06,6.0%,8.0,i,1.37
CC1CCC(NC(=O)c2cc3c(s2)CS(=O)(=O)C3)CC1 (configuration not stated),10.0,0.99,5.0%,4.0,i,1.08
COc1ccc(NC2CC(=O)NC2=O)cc1 (configuration not stated),26.0*,1.02,9.0%,0.0,i,1.14
CC1=CC(C)(C)N2C(=O)C3(C(C#N)=C(N)Oc4cc(C)oc(=O)c43)c3cccc1c32 (configuration not stated),2.0,1.1,1.0%,1.0,i,1.13
CCOC(=O)C1CCN(C(=O)CN(c2ccc(OC)c(OC)c2)S(=O)(=O)c2ccccc2)CC1,2.0,1.04,27.0%,71.0*,i,1.12
c1ccc(-c2nc3nc4ccccc4nc3n2Cc2ccco2)cc1,15.0,1.13,12.0%,16.0,i,1.5
COc1ccccc1NC(=O)c1oc2ccccc2c1NC(=O)c1ccco1,7.0,1.04,9.0%,10.0,/,5.01*
O=C(N1CCN=C1SCc1cccnc1)C12CC3CC(CC(C3)C1)C2,16.0,0.98,8.0%,7.0,i,1.09
COc1cccc(CNC(=O)C2CCN(S(=O)(=O)c3c(C)nn(C)c3C)CC2)c1,0.0,1.03,2.0%,7.0,i,1.07
CC(C)CC(=O)Nc1cccc(-c2nc3ccccc3o2)c1,2.0,1.01,3.0%,6.0,i,1.2
SMILES,PMK inhibit,A340 absorber,NADH enzymes,Spn MK inh,DPM-DC inhibit,Autofluor 339
CCCCc1cc(=O)oc2c(CN(C)C)c(O)c(Cl)cc12,0.0,1.16,3.0%,5.0,/,2.33*
Cc1onc(-c2c(F)cccc2Cl)c1C(=O)Nc1cccc2nsnc12,6.0,1,7.0%,6.0,i,2.95*
O=C(Nc1ccc(Cl)cc1C(=O)Nc1ccc(Br)cn1)c1ccco1,4.0,1.11,3.0%,5.0,i,2.27*
COc1ccccc1N1C(=O)c2ccccc2NC1c1ccncc1 (configuration not stated),0.0,1.02,3.0%,12.0,/,2.11*
CCOC(=O)c1cc(S(=O)(=O)N2CCN(C(=O)OCC)CC2)cn1C,16.0,0.98,5.0%,0.0,i,1.02
Cc1cc(NC(=O)CSc2nc(-c3cccs3)cc(C(F)(F)F)n2)no1,15.0,1.1,6.0%,0.0,i,1.25
